# ALOX12 inh: Primary qHTS assay for inhibitors of human arachidonate 12S-lipoxygenase (ALOX12): Round 2; Polyunsaturated fatty acid lipoxygenase ALOX12 (Homo sapiens), P18054; purified 12hLO, xylenol orange hydroperoxide absorbance; Potency, µM (series often up to 108 µM), for inactives: top-dose activity change, negative = inhibition, actives largely listed as inhibitors; hit rate 1.1% among 580,000
# Target sequence (P18054 whole entry, looked up): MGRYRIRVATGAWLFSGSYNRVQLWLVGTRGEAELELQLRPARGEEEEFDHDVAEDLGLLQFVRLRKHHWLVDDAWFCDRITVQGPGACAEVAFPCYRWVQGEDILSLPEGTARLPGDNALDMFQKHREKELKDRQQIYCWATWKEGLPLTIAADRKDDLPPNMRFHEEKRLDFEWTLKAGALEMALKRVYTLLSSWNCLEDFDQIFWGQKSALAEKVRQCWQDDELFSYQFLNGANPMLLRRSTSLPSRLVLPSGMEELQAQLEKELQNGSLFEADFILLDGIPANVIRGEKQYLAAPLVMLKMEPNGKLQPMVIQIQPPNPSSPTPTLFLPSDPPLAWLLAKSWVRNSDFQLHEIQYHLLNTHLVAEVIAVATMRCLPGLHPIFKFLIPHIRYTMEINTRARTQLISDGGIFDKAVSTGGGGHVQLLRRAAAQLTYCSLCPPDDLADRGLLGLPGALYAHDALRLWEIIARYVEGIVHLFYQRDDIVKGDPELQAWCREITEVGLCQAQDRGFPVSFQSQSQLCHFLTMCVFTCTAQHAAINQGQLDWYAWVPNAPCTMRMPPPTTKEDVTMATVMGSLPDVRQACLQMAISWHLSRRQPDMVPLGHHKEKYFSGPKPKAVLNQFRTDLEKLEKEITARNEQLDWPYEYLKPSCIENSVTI
#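 Purified human 12hLO at 150 nM in 25 mM Hepes, 0.01% Triton X-100, pH 7.0, preincubated 15 min at room temperature with compound. Reaction started with 40 uM arachidonic acid, 30 min at room temperature. Hydroperoxide measured by Fe-xylenol orange, 573/405 nm absorbance ratio.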
# ELG1 repair inh: qHTS screen for small molecules that inhibit ELG1-dependent DNA repair in human embryonic kidney (HEK293T) cells expressing luciferase-tagged ELG1; HEK293T ELG1-luciferase reporter, luminescence, 16 h; DNA damage induced by 5-fluorouridine; Potency, µM (doses to about 46.1 µM), for the others: at the top dose activity change, negative = inhibition, actives largely listed as inhibitors; hit rate 2.3% among 330,000; AID 504467, 2011; also: nearly all actives have a fitted effect of over 55% in size
#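 Reporter activity after DNA damage by 5-fluorouridine is monitored. Compound-treated cells incubate 16 hr at 37 °C, then ONE-Glo is added for 30 min before luminescence reading.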
# TDP1 cell CPT: qHTS for Inhibitors of human tyrosyl-DNA phosphodiesterase 1 (TDP1): qHTS in cells in presence of CPT | AID 686979, 2013 | hit rate 12% among 420,000 | Potency, µM (top dose mostly 46.2 µM), for the others: at the top dose activity change, negative = growth inhibition, actives largely listed as inhibitors | chicken DT40 Tdp1-/-;hTDP1 cells + 20 nM CPT, ATP luminescence, 48 h; also: nearly all actives have a fitted effect of over 55% in size
#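 Chicken DT40 Tdp1-/- cells stably complemented with human TDP1 were seeded at 400 cells/well in medium containing 20 nM camptothecin, exposed to pin-transferred compounds, and grown at 37 °C for at least 48 hr. Viability was read as ATP luminescence.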
# DT40 TDP1 no CPT: qHTS for Inhibitors of human tyrosyl-DNA phosphodiesterase 1 (TDP1): qHTS in cells in absence of CPT; DT40 Tdp1-/- hTDP1 cells, no CPT, ATP luminescence, 48 h; Potency, µM (top dose mostly 46.2 µM), inactives show at the top dose activity change, negative = growth inhibition, actives largely listed as inhibitors; hit rate 15% among 420,000; AID 686978, 2013; also: nearly all actives have a fitted effect of over 55% in size
#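 Growth of hTDP1-complemented DT40 Tdp1-knockout cells is measured by ATP luminescence after at least 48 hr compound exposure at 37 °C, with DMSO substituting for the 20 nM CPT used in the parallel screen.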
# RORg inh: qHTS for inhibitors of ROR gamma transcriptional activity. Drosophila S2 Gal4-RORgamma UAS-luciferase reporter, 20 h. Potency, µM (highest dose often 53.6 µM), without a hit: at the highest dose activity change, negative = inhibition, most hits filed as inhibitors. hit rate 5.4% among 310,000. AID 2551, 2010; also: nearly all actives have a fitted effect of over 60% in size
#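 Luciferase reporter read in Schneider cells carrying Gal4-RORγ (mouse) and UAS-Photinus luciferase; cells given compound 1 h before 700 uM copper sulfate induction, then incubated 20 h at ambient temperature.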
# Gal4-VP16 FLuc: VP16 counterscreen qHTS for inhibitors of ROR gamma transcriptional activity; Drosophila S2 Gal4-VP16 UAS-luciferase, luminescence, 20 h; Potency, µM (series often up to 53.6 µM), for the others: at the top dose activity, negative = inhibition, actives largely listed as inhibitors; hit rate 3.5% among 310,000;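 also: Gal4-VP16 expression switched on by copper sulfate through the metallothionein promoter; nearly all actives have a fitted effect of over 50% in size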
# The depositor's hits bear a star; ? = inconclusive; . = no result given; [ ] = dose if it differs, or a comment. In the library only some 15% were active in any assay of this set; here they are far more common. Calls follow the shape of the dose curve; as a rule, active = well fitted curve in the direction sought with a large enough effect; inconclusive = small, poorly fitted or top-dose-only effect, or another doubt; inactive = no such curve, though single readings can be large; an effect the other way counts as inactive or inconclusive. % is scaled to controls: 0 for no effect and ±100 for the full control effect; potency is read from the fitted curve at half-maximal effect.
SMILES,ALOX12 inh,ELG1 repair inh,TDP1 cell CPT,DT40 TDP1 no CPT,RORg inh,Gal4-VP16 FLuc
O=C(c1ccccc1)N1CCCc2ccccc21,0%,1%,-18%,?,43%,-2%
CCN(CC)c1nc2c(c(=O)n(Cc3ccccc3)c(=O)n2C)n1Cc1ccccc1,14%,.,.,.,.,.
O=c1[nH]nc(CNc2ccc(O)cc2)c2ccccc12,5%,1%,?,21µM*,-44%,-24%
CN(Cc1ccccc1N1CCCC1)C(=O)c1cc2cc(Cl)ccc2o1,136%,-16%,12µM*,-15%,.,.
CN(CC(=O)Nc1ccccc1N1CCOCC1)S(=O)(=O)c1ccc(Cl)cc1,28%,26µM*,21µM*,?,15%,-2%
Cc1ccc(N(Cc2ccco2)C(=O)CCc2ncc(-c3ccc(F)cc3F)o2)cc1,-19%,.,.,.,.,.
O=C(N/N=C/c1cccs1)c1[nH]ncc1Br,6%,?,-11%,0%,-15%,-10%
COc1cccc(-c2nc(CS(=O)CC(=O)N3CCN(c4cccc(C(F)(F)F)c4)CC3)c(C)o2)c1 (configuration not stated),-29%,.,13µM*,13µM*,.,.
O=C(CC[C@@H]1CNC(=O)[C@@H]2C[C@H](NC(=O)Nc3cccc(Cl)c3)CN12)NCc1cccnc1,45µM*,.,.,.,.,.
Clc1ccccc1C1(c2ccnc(NCCc3ccncc3)n2)CCNCC1,26%,.,.,.,.,.
Cc1ccc(-c2nnc(Nc3cccc(C(F)(F)F)c3)c3ccccc23)cc1S(=O)(=O)N1CCOCC1,-3%,.,9.2µM*,8.2µM*,.,.
CCOC(=O)C1=C(C)C(c2ccccc2)NC(=S)N1 (configuration not stated),-15%,-3%,-8%,-6%,7.1µM*,?
O=C(Nc1ncc2c(n1)-c1ccccc1CC2)c1ccc(Cl)cc1,-9%,-23%,-18%,-20%,8%,2%
O=S(=O)(NCCc1ccccc1)c1ccc(N2CCCCS2(=O)=O)cc1,-39%,.,18µM*,23µM*,.,.
Cc1ccccc1-c1cc(C(=O)NCc2cccs2)nn1CC1CC(c2cccc([N+](=O)[O-])c2)=NO1 (configuration not stated),-19%,-8%,?,16µM*,.,.
CCOC(=O)c1cnc2c(ccc3ccccc32)c1NCCO,2%,?,?,21µM*,32%,?
Fc1ccc(-c2noc(-c3ccc[nH]3)n2)cc1,8%,.,.,.,.,.
CCCN1CCN(c2cc(C(=O)O)c3cc(NC(=O)C(C)C)ccc3n2)CC1,11µM*,.,.,.,.,.
COc1ccccc1NC(=O)CSc1nnc(Cc2ccccc2)o1,?,.,-11%,0%,-15%,-5%
COc1ccccc1N1CCN(C(=O)c2cccc3c(=O)c(C)c(-c4ccccc4)oc23)CC1,-4%,21µM*,?,?,?,-1%
Cc1ccc(O)c(C(=O)OC(C)C(=O)Nc2ccc3c(c2)OCO3)c1 (configuration not stated),-11%,.,.,.,.,.
COc1ccc(NC(=O)c2cc(-c3cccnc3)nc3ccccc23)cc1,-23%,.,.,.,.,.
CCCc1c(C(=O)N/N=C(\C)c2ccccn2)nnn1-c1nonc1N,-16%,.,2.6µM*,1.6µM*,.,.
O=C(CSc1ccccc1)OCc1cc(=O)n2nc(C3CC3)sc2n1,-7%,.,.,.,.,.
COC1CCOC2(CCNCC2)C1 (configuration not stated),7%,.,.,.,.,.
SMILES,ALOX12 inh,ELG1 repair inh,TDP1 cell CPT,DT40 TDP1 no CPT,RORg inh,Gal4-VP16 FLuc
CCOC(=O)N1CCN(Cc2nc3c(c(=O)n(C)c(=O)n3C)n2Cc2cccc3ccccc23)CC1,-18%,?,23µM*,?,-7%,-4%
O=C(N/N=C1\CC2CC=CC12)c1ccc(COc2ccccc2)cc1 (configuration not stated),1%,2%,-15%,?,5µM*,5µM*
CC(C)C(=O)Nc1cccc(NC(=O)Nc2ccc(Cl)cc2)c1,39%,.,.,.,.,.
CCOC(=O)c1ccccc1NC(=O)N(C(C)C)C1CCN(C(C)=O)CC1,7%,.,15µM*,15µM*,.,.
O=C(COc1ccc(Cl)cc1)Nc1cccc(-c2nnc3n2CCCC3)c1,37%,.,.,.,.,.
CCOc1ccc(-c2csc(NC(=O)CSCC(=O)O)n2)c2ccccc12,-9%,10%,0%,-17%,5%,1%
Clc1ccc(CNC[C@H]2Cn3c(-c4ccccc4)cnc3CO2)cc1,25µM*,.,.,.,.,.
CN(C)S(=O)(=O)c1ccc(C(=O)Nc2nc(-c3ccccc3)c(C(=O)c3ccccc3)s2)cc1,-3%,1%,?,?,13%,-9%
CCOC(=O)CNC(=O)CNC(=O)c1ccc(OCC(C)C)cc1,43%,-1%,?,21µM*,0%[10 µM],0%
O=C(C=Cc1ccccc1O)c1ccccc1O,-24%,.,?,15µM*,.,.
Cc1nc2sc(C#N)c(N)c2c(C)c1Cl,12%,.,.,.,.,.
CC(C)=CCC/C(C)=C/CNC(=O)CC1C[C@H](C(=O)N2CCOCC2)[C@@]2(C)c3[nH]c4ccccc4c3CCN2C1=O (some centres not stated),?,?,13µM*,12µM*,.,.
COCCCNCc1cccc2ccccc12,-54%,.,.,.,.,.
CCCNC(=O)c1ccc(N2CCC3(CC2)CC(c2ccccc2)=NO3)c(NC(=O)Cc2ccc(F)cc2)c1,-7%,21µM*,?,18µM*,28%,-4%
COC[C@@H]1CN(S(=O)(=O)c2cccc(OC)c2)C[C@H]1C(N)=O,-1%,.,.,.,.,.
